51 compounds from PubChem BioAssay (Tox21) can be followed below.

Test [1] in a line: cAMP Responsive Elements (CRE) small molecule antagonists, cell-based qHTS assay: qHTS cell viability counter screen (AID 2060913). Note: nearly all actives have a fitted effect of over 40% in size. The essentials: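 Cytotoxicity read in the same wells as the CRE-bla HEK293T antagonist assay: after 3 h compound with 0.25 uM NKH477 final and 2 h beta-lactamase substrate, CellTiter-Glo luminescence measured.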
(In general: Quantitative high-throughput screening tests each substance at several concentrations.)

Test [2] is described as follows: cAMP Responsive Elements (CRE) small molecule agonists, cell-based qHTS assay: qHTS cell viability counter screen (AID 2060914). Note: nearly all actives have a fitted effect of over 50% in size. Note: potency is the fitted concentration of half-maximal effect. In outline:
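CRE-bla HEK293T cells in 10% dialyzed FBS medium were exposed to compounds for 3 h at 37C after 18 h plating. CellTiter-Glo was then added in the same wells, and luminescence was read after 30 min at room temperature.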

Each structure is given as a SMILES string. Records with an inconclusive call do not appear. Values without a mark were called inactive. Calls of active or inactive are those of the source. Calls come from the whole dose curve; as a rule, active = well fitted cell-killing curve with a large enough effect in the repeat runs; inconclusive = weak or mixed curves, or effect the other way; inactive = flat fitted curve, though single readings scatter.
% is set by controls: 0 for no effect and ±100 for the full control effect.

Regarding `CC[N+](CC)(CC)CCOc1cccc(OCC[N+](CC)(CC)CC)c1OCC[N+](CC)(CC)CC`, the Potency result in test [1] and in test [2] was “inactive” each time.

For `O=C(O)CCC(=O)Nc1ccc(S(=O)(=O)Nc2nccs2)cc1`, the Potency entry in test [1] and in test [2] was “inactive” throughout.

With `O=[N+]([O-])c1ccc(F)cc1F`, the Potency entry in test [1] and in test [2] was “inactive” in each case.

`CCc1cccc(C)c1N(C(=O)CS(=O)(=O)O)C(C)COC` (configuration not stated): the Potency result in test [1] and in test [2] was “inactive” in each case.

For the compound `COc1cc(/C=C/c2ccccc2)oc(=O)c1`, the Potency result in test [1] and in test [2] was “inactive” in each case.

`CCCCCCCCCCCCCCCC/C=C/C1CC(=O)OC1=O` (configuration not stated): the Potency result in test [1] and in test [2] was “inactive” in each case.

Consider `O=C(O)CCCC[C@@H]1SC[C@@H]2NC(=O)N[C@@H]21`, for which the Potency result in test [1] and in test [2] was “inactive” in each case.

On to `CC(C)CCCC(C)CCCC(C)CCCCC(C)CCCC(C)CCCC(C)C` (configuration not stated), for which the Potency entry in test [1] and in test [2] was “inactive” in each case.

As to `COc1ccc(C(=O)c2ccccc2)c(O)c1`, the Potency result in test [1] and in test [2] was “inactive” throughout.

Turning to `CCn1c2ccccc2c2ccccc21`, the Potency entry in test [1] and in test [2] was “inactive” in each case.

On to `OC[C@H]1O[C@@H]2O[C@H]3[C@H](O)[C@@H](O)[C@@H](O[C@H]4[C@H](O)[C@@H](O)[C@@H](O[C@H]5[C@H](O)[C@@H](O)[C@@H](O[C@H]6[C@H](O)[C@@H](O)[C@@H](O[C@H]7[C@H](O)[C@@H](O)[C@@H](O[C@H]8[C@H](O)[C@@H](O)[C@@H](O[C@H]1[C@H](O)[C@H]2O)O[C@@H]8CO)O[C@@H]7CO)O[C@@H]6CO)O[C@@H]5CO)O[C@@H]4CO)O[C@@H]3CO`, for which the Potency result in test [1] and in test [2] was “inactive” throughout.

Turning to `O=C1CC[C@@H](C(=O)O)N1`, the Potency entry in test [1] and in test [2] was “inactive” throughout.

With `O=C(O)c1ccc(OCCN2CCCCC2)cc1`, the Potency entry in test [1] and in test [2] was “inactive” in each case.

`O=C(O)CCCC(=O)O`: the Potency result in test [1] and in test [2] was “inactive” each time.

For the compound `CC(C)(C)C1CCCCC1=O` (configuration not stated), the Potency result in test [1] and in test [2] was “inactive” in each case.

With `[O-][N+](=Nc1ccccc1)c1ccccc1`, the Potency entry in test [1] and in test [2] was “inactive” each time.

As for `CCOC(=O)CC(C(C)=O)C(C)=O`, the Potency entry in test [1] and in test [2] was “inactive” throughout.

Regarding `CNS(=O)(=O)Cc1ccc2[nH]cc(CCN(C)C)c2c1`, the Potency result in test [1] and in test [2] was “inactive” throughout.

As to `OCC(O)CS` (configuration not stated), the Potency result in test [1] and in test [2] was “inactive” in each case.

As to `CC(C)(C)c1ccc(C=O)cc1`, the Potency result in test [1] and in test [2] was “inactive” in each case.

In the case of `CCOC(=O)c1ccccc1O`, the Potency entry in test [1] and in test [2] was “inactive” in each case.

Turning to `COc1ccccc1Oc1c(NS(=O)(=O)c2ccc(C(C)(C)C)cc2)nc(-c2ncccn2)nc1OCCO`, the Potency result in test [1] and in test [2] was “inactive” throughout.

Regarding `O=C1NC(=O)c2ccccc21`, the Potency result in test [1] and in test [2] was “inactive” each time.

In the case of `Cc1c2oc3c(C)ccc(C(=O)N[C@@H]4C(=O)N[C@H](C(C)C)C(=O)N5CCC[C@H]5C(=O)N(C)CC(=O)N(C)[C@@H](C(C)C)C(=O)O[C@@H]4C)c3nc-2c(C(=O)N[C@@H]2C(=O)N[C@H](C(C)C)C(=O)N3CCC[C@H]3C(=O)N(C)CC(=O)N(C)[C@@H](C(C)C)C(=O)O[C@@H]2C)c(N)c1=O`, the Potency entry in test [1] and in test [2] was “inactive” throughout.

For the compound `O=c1cccccc1O`, the Potency entry in test [1] and in test [2] was “inactive” each time.

Regarding `C1CCCNCCC1`, the Potency result in test [1] and in test [2] was “inactive” in each case.

In the case of `CCCCC(CC)COP(=O)(O)O` (configuration not stated), the Potency entry in test [1] and in test [2] was “inactive” in each case.

Turning to `CC(=O)c1ccc(C(C)=O)cc1`, the Potency result in test [1] and in test [2] was “inactive” throughout.

For `C[C@@H]1CN(CCCn2c3ccccc3c3ccccc32)C[C@H](C)N1`, the Potency result in test [1] and in test [2] was “inactive” throughout.

Regarding `CCOC(=S)SSC(=S)OCC`, the Potency entry in test [1] and in test [2] was “inactive” each time.

Take `Cc1ccc(OC(=O)c2ccccc2O)cc1`: the Potency entry in test [1] and in test [2] was “inactive” each time.

On to `CCOC(=O)Cc1cccc2ccccc12`, for which the Potency result in test [1] and in test [2] was “inactive” in each case.

For the compound `CC(C)=O`, the Potency result in test [1] was “inactive”. In test [2], the Potency was 25 µM (active).

As to `OCC1(CO)COCOC1`, the Potency entry in test [1] and in test [2] was “inactive” in each case.

In the case of `O=C1C(CCS(=O)c2ccccc2)C(=O)N(c2ccccc2)N1c1ccccc1` (configuration not stated), the Potency entry in test [1] and in test [2] was “inactive” throughout.

In the case of `CCOC(=O)/C=C/C(=O)OCC`, the Potency result in test [1] and in test [2] was “inactive” each time.

Turning to `OCC(CO)n1cnc(-c2ccc(F)cc2)c1-c1ccnc(Oc2ccccc2)n1`, the Potency result in test [1] and in test [2] was “inactive” in each case.

For `O=C(c1ccccc1O)c1ccccc1O`, the Potency result in test [1] and in test [2] was “inactive” in each case.

As to `Nc1ccc2cc(S(=O)(=O)O)cc(O)c2c1`, the Potency entry in test [1] and in test [2] was “inactive” throughout.

Consider `NS(=O)(=O)c1ccccc1Cl`, for which the Potency result in test [1] and in test [2] was “inactive” each time.

Turning to `COc1ccc(-c2cc(=O)c3c(O)cc(O[C@@H]4O[C@H](CO[C@@H]5O[C@@H](C)[C@H](O)[C@@H](O)[C@H]5O)[C@@H](O)[C@H](O)[C@H]4O)cc3o2)cc1O`, the Potency entry in test [1] and in test [2] was “inactive” each time.

On to `CC[C@@H](CO)NCCN[C@@H](CC)CO`, for which the Potency entry in test [1] and in test [2] was “inactive” throughout.

Consider `COc1ccc(C(=O)Nc2nc3ccccc3c(NCc3ccccc3)c2C#N)cc1`, for which the Potency entry in test [1] and in test [2] was “inactive” each time.

Regarding `Nc1ncn([C@H]2C[C@H](O)[C@@H](CO)O2)c(=O)n1`, the Potency result in test [1] and in test [2] was “inactive” throughout.

For `O=[N+]([O-])c1ccc(F)c(Cl)c1`, the Potency entry in test [1] and in test [2] was “inactive” in each case.

For the compound `Nc1ccc(C(=O)OCC(O)CO)cc1` (configuration not stated), the Potency result in test [1] and in test [2] was “inactive” in each case.

In the case of `C[C@@H]1CN(c2c(F)c(F)c3c(=O)c(C(=O)O)cn(C4CC4)c3c2F)C[C@H](C)N1`, in test [1], the viability change, negative = cytotoxic is -1.63% [at 18.9 µM]. Besides, the activity change, negative = cytotoxicity in test [2] is -12.9% [at 18.9 µM].

In the case of `CCc1cc(C(N)=S)ccn1`, the Potency result in test [1] and in test [2] was “inactive” throughout.

For the compound `Cc1nc2sccn2c(=O)c1CCN1CCC(=C(c2ccc(F)cc2)c2ccc(F)cc2)CC1`, the Potency entry in test [1] and in test [2] was “inactive” throughout.

`CC(CCO)CCCC(C)(C)O` (configuration not stated): the Potency result in test [1] and in test [2] was “inactive” in each case.

Turning to `CCN(CC)CCNc1ccc(CNC=O)c2sc3ccc(OC)cc3c(=O)c12`, the Potency entry in test [1] and in test [2] was “inactive” throughout.
